{
  "source": "the supplement of paper PMC8728848",
  "binders": {"B1": {"name": "FBG2 (Homo sapiens), Q9NRD1 (protein)", "chain": "MDAPHSKAALDSINELPENILLELFTHVPARQLLLNCRLVCSLWRDLIDLMTLWKRKCLREGFITKDWDQPVADWKIFYFLRSLHRNLLRNPCAEEDMFAWQIDFNGGDRWKVESLPGAHGTDFPDPKVKKYFVTSYEMCLKSQLVDLVAEGYWEELLDTFRPDIVVKDWFAARADCGCTYQLKVQLASADYFVLASFEPPPVTIQQWNNATWTEVSYTFSDYPRGVRYILFQHGGRDTQYWAGWYGPRVTNSSIVVSPKMTRNQASSEAQPGQKHGQEEAAQSPYRAVVQIFPPPVTIQQWNNATWTEVSYTFSDYPRGVRYILFQHGGRDTQYWAGWYGPRVTNSSIVVSPKMTRNQASSEAQPGQKHGQEEAAQSPYRAVVQI"}},
  "assay_in_all_cases": "glycan array binding signal (z-score within array); higher = stronger binding",
  "details_in_all_cases": "glycan notation: IUPAC condensed, linker removed",
  "key": {"[1]": {"biological_target": "Fuc(a1-3)[Gal(b1-4)]GlcNAc", "outline": "(§1)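 The binding signal is a Z-score computed within each array. Data were drawn from 3228 arrays in the Consortium for Functional Glycomics database, restricted to those with a known protein sequence. Scores were averaged over arrays of the same protein sequence at different concentrations or buffers, and over linkers, and negative values can be taken as non-binding.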"}, "[2]": {"biological_target": "Fuc(a1-3)[Gal3S(b1-4)]GlcNAc", "outline": "as §1"}, "Gal(a1-2)Gal": {"biological_target": "Gal(a1-2)Gal", "outline": "as §1"}, "Gal(b1-2)Gal": {"biological_target": "Gal(b1-2)Gal", "outline": "as §1"}, "[3]": {"biological_target": "Gal3S(b1-3)[Fuc(a1-4)]GlcNAc", "outline": "as §1"}, "Glc(b1-4)Glc": {"biological_target": "Glc(b1-4)Glc", "outline": "as §1"}, "[4]": {"biological_target": "GlcNAc(a1-6)Gal(b1-4)GlcNAc", "outline": "as §1"}, "GlcNAc(b1-3)GalNAc": {"biological_target": "GlcNAc(b1-3)GalNAc", "outline": "as §1"}, "[5]": {"biological_target": "GlcNAc(b1-4)[GlcNAc(b1-6)]GalNAc", "outline": "as §1"}, "[6]": {"biological_target": "Man(a1-2)Man(a1-2)Man(a1-3)[Man(a1-2)Man(a1-3)[Man(a1-2)Man(a1-6)]Man(a1-6)]Man(b1-4)GlcNAc(b1-4)GlcNAc", "outline": "as §1"}, "[7]": {"biological_target": "Man(a1-2)Man(a1-2)Man(a1-3)[Man(a1-2)Man(a1-6)[Man(a1-3)]Man(a1-6)]Man(b1-4)GlcNAc(b1-4)GlcNAc", "outline": "as §1"}, "[8]": {"biological_target": "Man(a1-2)Man(a1-3)[Man(a1-6)]Man(a1-6)[Man(a1-2)Man(a1-3)]Man(b1-4)GlcNAc(b1-4)GlcNAc", "outline": "as §1"}, "[9]": {"biological_target": "Man(a1-3)[Man(a1-6)]Man(a1-6)[Man(a1-3)]Man(b1-4)GlcNAc(b1-4)GlcNAc", "outline": "as §1"}, "[10]": {"biological_target": "Man(a1-3)[Man(a1-6)]Man(b1-4)GlcNAc(b1-4)GlcNAc", "outline": "as §1"}, "[11]": {"biological_target": "Neu5Ac(a2-3)Gal(b1-3)[Fuc(a1-4)]GlcNAc", "outline": "as §1"}, "[12]": {"biological_target": "Neu5Ac(a2-3)[GalNAc(b1-4)]Gal(b1-4)Glc", "outline": "as §1"}, "[13]": {"biological_target": "Neu5Ac(a2-6)GalNAc(b1-4)GlcNAc", "outline": "as §1"}, "[14]": {"biological_target": "Neu5Ac(a2-8)Neu5Ac(a2-3)[GalNAc(b1-4)]Gal(b1-4)Glc", "outline": "as §1"}},
  "note": "About 410 targets per protein were measured; listed, in parts, are those with the strongest signals and a random draw of the rest.",
  "data": [
    {"binder": "B1", "values": [
      {"measurement": "glycan array binding signal (z-score)", "setting": "[1]", "result": -0.537},
      {"measurement": "glycan array binding signal (z-score)", "setting": "[2]", "result": -0.236},
      {"measurement": "glycan array binding signal (z-score)", "setting": "Gal(a1-2)Gal", "result": -0.526},
      {"measurement": "glycan array binding signal (z-score)", "setting": "Gal(b1-2)Gal", "result": -0.363},
      {"measurement": "glycan array binding signal (z-score)", "setting": "[3]", "result": 1.01},
      {"measurement": "glycan array binding signal (z-score)", "setting": "Glc(b1-4)Glc", "result": -0.116},
      {"measurement": "glycan array binding signal (z-score)", "setting": "[4]", "result": -0.895},
      {"measurement": "glycan array binding signal (z-score)", "setting": "GlcNAc(b1-3)GalNAc", "result": -0.923},
      {"measurement": "glycan array binding signal (z-score)", "setting": "[5]", "result": -0.787},
      {"measurement": "glycan array binding signal (z-score)", "setting": "[6]", "result": 3.27},
      {"measurement": "glycan array binding signal (z-score)", "setting": "[7]", "result": 3.69},
      {"measurement": "glycan array binding signal (z-score)", "setting": "[8]", "result": 3.61},
      {"measurement": "glycan array binding signal (z-score)", "setting": "[9]", "result": 4.08},
      {"measurement": "glycan array binding signal (z-score)", "setting": "[10]", "result": 3.91},
      {"measurement": "glycan array binding signal (z-score)", "setting": "[11]", "result": -0.752},
      {"measurement": "glycan array binding signal (z-score)", "setting": "[12]", "result": -0.116},
      {"measurement": "glycan array binding signal (z-score)", "setting": "[13]", "result": -0.582},
      {"measurement": "glycan array binding signal (z-score)", "setting": "[14]", "result": -0.018}
    ]}
  ]
}
